Our source for the composite z-score, composite Z-score and z-score values is PubChem BioAssay.

The target of one assay is Albumin (Bos taurus) (UniProt P02769). Briefly: compounds binding labelled BSA control protein – biochemical, small-molecule microarray, Alexa647 label, 635/667 nm fluorescence, artefact control for SMM control protein annotation, profiling panel (AID 1118).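 Note: score merges 667 nm emission intensity and signal-to-noise per printed compound spot.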 The settings on record: BSA-A647 binding, fluorescence 635 nm, higher = more signal.
The nature of assay [1]: probe aXIP binding to arrayed compounds – biochemical, NeuroSMM set, 635/667 nm fluorescence, primary screen (AID 1119).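 Note: probe is the protein aXip251-270 applied at 1 µg/mL to compound-printed slides; binding of probe to printed compounds measured as 667 nm fluorescence plus signal to noise.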 To be noted: small-molecule microarray, higher = more signal, called active from +8 up or from −8 down.
The nature of assay [2]: probe aNOTCH3 binding on compound microarray – biochemical, small-molecule microarray, 635/667 nm fluorescence, primary screen (AID 1120).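 Note: probe is a biotin-tagged antibody raised against NOTCH3 rather than NOTCH3 protein; score merges spot fluorescence near 667 nm with spot signal to noise.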 To be noted: higher = more signal.
Assay [3] is described as follows: probe aNOTCH2 binding on compound microarray – biochemical, small-molecule microarray, 635/667 nm fluorescence, primary screen (AID 1121).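 Note: score merges feature fluorescence read at 667 nm with its signal to noise.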 To be noted: higher = more signal.
The target of assay [4] is Carbonic anhydrase 2 (Homo sapiens) (UniProt P00918). Briefly: compounds binding carbonic anhydrase 2 – biochemical, small-molecule microarray, Alexa647-labelled CAII, profiling panel (AID 1122). To be noted: CAII-A647 binding fluorescence, higher = more signal.
Assay [5] can be described thus: COS7 lysate on small-molecule microarray, probe aHis, 635 nm (AID 1123).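 Note: z-score combines 667nm fluorescence intensity with signal-to-noise per printed compound spot.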 The settings on record: COS7 cell lysate, fluorescence, higher = more signal.
Assay [6] is described as follows: probe aLAP1 signal on lysate-treated microarray – cell lysate, small-molecule microarray, COS7 lysate, primary screen (AID 1124).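 Note: lysate comes from COS7 cells expressing LAP1 and is applied at 0.3 µg/mL; score merges spot fluorescence near 667 nm with signal-to-noise over triplicate slides.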 The settings on record: probe aLAP1, fluorescence, higher = more signal.
A further assay deals with Sam68 (KHDRBS1). Briefly: compounds binding KHDRBS1 protein – biochemical, small-molecule microarray, 635 nm fluorescence, primary screen (AID 1125).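 Note: score merges 667 nm channel intensity with signal to noise over triplicate slides.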 To be noted: higher = more signal.
The test system of assay [7] is Chordin-like protein 2 (CHRDL2). Briefly: compounds binding chordin-like 2 – biochemical, small-molecule microarray, 635 nm fluorescence, primary screen (AID 1126).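 Note: printed compound slides probed with Chrdl2 protein at 4 µg/mL for 1 h at 4 C; score merges 667 nm emission intensity with signal to noise over three replicate slides.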 The settings on record: fluorescence 635 nm, higher = more signal.
Assay [8] deals with Concanavalin-A (Canavalia ensiformis) (UniProt P02866). In words: compounds binding concanavalin A lectin – biochemical, small-molecule microarray, Alexa647 label, 635 nm, artefact control for SMM control protein annotation, primary screen (AID 1127).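 Note: z combines 667 nm emission intensity with signal-to-noise across three replicate slides.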 The settings on record: ConA-A647 binding fluorescence, higher = more signal.
Assay [9] is described as follows: compounds binding Alexa647 anti-His antibody – biochemical, small-molecule microarray, 635 nm fluorescence, artefact control for SMM control protein annotation, primary screen (AID 1128).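 Note: score merges feature fluorescence with signal-to-noise for each printed compound spot.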 The settings on record: higher = more signal.
Assay [10] has as its system Human papillomavirus type 1a E7 protein (residues 1-88). In words: HPV1a E7 small-molecule binders, primary screen, biochemical, small-molecule microarray, residues 1-88, 635 nm (AID 1129). To be noted: small-molecule microarray binding, fluorescence 635 nm; higher = more signal.
Assay [11] concerns the target Focal adhesion kinase 1 (Homo sapiens) (UniProt Q05397). Briefly: PTK2 protein binding on printed compound slides – biochemical, small-molecule microarray, 635/667 nm fluorescence, BSA, DTT, primary screen (AID 1130).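 Note: composite of spot emission at 667 nm and signal to noise over triplicate slides.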 The settings on record: 635 nm fluorescence, higher = more signal.
In assay [12] the test system is Fibrinogen (Alexa647-labelled). In words: Alexa647-fibrinogen binding to printed small molecules – biochemical, small-molecule microarray, 635/667 nm fluorescence, artefact control for SMM control-protein annotation, profiling panel (AID 1131).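 Note: z-score merges 667 nm fluorescence with per-spot signal-to-noise over triplicate slides.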 To be noted: fibrinogen-A647 binding fluorescence, higher = more signal.
Assay [13] has as its target Follistatin (Homo sapiens) (UniProt P19883). Briefly: FST protein binding to printed compounds – biochemical, small-molecule microarray, 635/667 nm fluorescence, primary screen (AID 1132). To be noted: 635 nm fluorescence, higher = more signal.
The target in assay [14] is Fibroblast growth factor 2 (Homo sapiens) (UniProt P09038). In words: basic fibroblast growth factor binding to printed compounds – biochemical, small-molecule microarray, 635/667 nm fluorescence, primary screen (AID 1133). The settings on record: FGF2, fluorescence 635/667, higher = more signal.
Assay [15] can be described thus: JC-1 mitochondrial potential readout, lung cancer cells – cell-based, A549, JC-1 fluorescence, basal, 24 h, 100 nL, profiling panel (AID 1138).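 Note: A549 lung adenocarcinoma cells under basal conditions with no added stimulus; test concentration not given here.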 The settings on record: higher = more signal.
The test system of the next assay is Lefty1. In words: Lefty1 protein binding to printed compounds – biochemical, small-molecule microarray, 635/667 nm fluorescence, primary screen (AID 1139). To be noted: fluorescence 635/667, higher = more signal.
Assay [16] has as its system wheat germ agglutinin (Triticum aestivum), Alexa647-labelled. Briefly: Alexa647-WGA lectin binding to printed small molecules – biochemical, small-molecule microarray, 635/667 nm fluorescence, artefact control for SMM control-protein annotation, profiling panel (AID 1140).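 Note: score merges 667 nm feature emission with signal to noise over triplicate slides.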 The settings on record: WGA-A647 binding, 635 nm fluorescence, higher = more signal.
Assay [17] addresses Luciferin 4-monooxygenase (Photinus pyralis) (UniProt P08659). Briefly: inhibition of purified Photinus pyralis luciferase – biochemical, luminescence, purified enzyme, 2006 set, primary screen (AID 1141).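 Note: cell-free assay with purified firefly luciferase at 100 ng per well in PBS; test concentration not given here.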 The settings on record: purified firefly luciferase, SteadyGlo luminescence, 30 min; higher = more signal, called active from +8 up or from −8 down.

Active and inactive are the calls of the source.

Sequence of Follistatin (Homo sapiens) (P19883 whole entry, looked up): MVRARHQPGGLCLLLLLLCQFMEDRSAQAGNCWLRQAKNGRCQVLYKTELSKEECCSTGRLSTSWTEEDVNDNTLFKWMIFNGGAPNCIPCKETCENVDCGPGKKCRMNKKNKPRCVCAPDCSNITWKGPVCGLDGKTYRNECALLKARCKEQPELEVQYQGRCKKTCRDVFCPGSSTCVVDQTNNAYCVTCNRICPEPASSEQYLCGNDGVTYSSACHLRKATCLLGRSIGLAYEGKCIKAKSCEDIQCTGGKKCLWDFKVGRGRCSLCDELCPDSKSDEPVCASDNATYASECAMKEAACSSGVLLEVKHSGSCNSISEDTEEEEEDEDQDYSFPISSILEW
Sequence of Focal adhesion kinase 1 (Homo sapiens) (Q05397 whole entry, looked up): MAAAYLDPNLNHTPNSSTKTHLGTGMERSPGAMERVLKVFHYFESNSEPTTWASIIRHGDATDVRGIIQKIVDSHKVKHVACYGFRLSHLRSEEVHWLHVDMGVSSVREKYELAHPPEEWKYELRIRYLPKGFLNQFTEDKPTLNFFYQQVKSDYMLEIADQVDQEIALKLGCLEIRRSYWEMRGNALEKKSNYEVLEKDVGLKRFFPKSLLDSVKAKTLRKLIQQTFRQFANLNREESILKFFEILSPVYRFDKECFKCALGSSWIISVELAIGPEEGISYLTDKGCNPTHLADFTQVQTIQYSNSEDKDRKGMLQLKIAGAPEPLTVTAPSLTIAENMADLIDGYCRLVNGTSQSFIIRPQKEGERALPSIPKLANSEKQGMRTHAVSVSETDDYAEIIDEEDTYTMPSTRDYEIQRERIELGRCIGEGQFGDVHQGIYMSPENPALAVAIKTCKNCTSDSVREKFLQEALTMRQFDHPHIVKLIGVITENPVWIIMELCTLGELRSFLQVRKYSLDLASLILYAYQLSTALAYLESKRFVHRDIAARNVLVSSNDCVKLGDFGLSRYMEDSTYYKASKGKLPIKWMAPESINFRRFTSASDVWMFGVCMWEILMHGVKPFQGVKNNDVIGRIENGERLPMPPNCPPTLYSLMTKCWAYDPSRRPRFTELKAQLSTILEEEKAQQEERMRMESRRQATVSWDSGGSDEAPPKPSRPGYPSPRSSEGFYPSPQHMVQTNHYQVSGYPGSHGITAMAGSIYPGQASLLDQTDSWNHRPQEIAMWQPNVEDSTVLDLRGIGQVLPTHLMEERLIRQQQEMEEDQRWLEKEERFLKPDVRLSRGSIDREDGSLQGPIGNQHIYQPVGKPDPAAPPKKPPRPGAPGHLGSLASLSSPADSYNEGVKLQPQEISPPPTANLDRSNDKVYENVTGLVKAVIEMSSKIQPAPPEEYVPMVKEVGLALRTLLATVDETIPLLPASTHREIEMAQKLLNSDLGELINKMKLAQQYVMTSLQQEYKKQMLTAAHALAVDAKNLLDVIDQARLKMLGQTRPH
Sequence of Luciferin 4-monooxygenase (Photinus pyralis) (P08659 whole entry, looked up): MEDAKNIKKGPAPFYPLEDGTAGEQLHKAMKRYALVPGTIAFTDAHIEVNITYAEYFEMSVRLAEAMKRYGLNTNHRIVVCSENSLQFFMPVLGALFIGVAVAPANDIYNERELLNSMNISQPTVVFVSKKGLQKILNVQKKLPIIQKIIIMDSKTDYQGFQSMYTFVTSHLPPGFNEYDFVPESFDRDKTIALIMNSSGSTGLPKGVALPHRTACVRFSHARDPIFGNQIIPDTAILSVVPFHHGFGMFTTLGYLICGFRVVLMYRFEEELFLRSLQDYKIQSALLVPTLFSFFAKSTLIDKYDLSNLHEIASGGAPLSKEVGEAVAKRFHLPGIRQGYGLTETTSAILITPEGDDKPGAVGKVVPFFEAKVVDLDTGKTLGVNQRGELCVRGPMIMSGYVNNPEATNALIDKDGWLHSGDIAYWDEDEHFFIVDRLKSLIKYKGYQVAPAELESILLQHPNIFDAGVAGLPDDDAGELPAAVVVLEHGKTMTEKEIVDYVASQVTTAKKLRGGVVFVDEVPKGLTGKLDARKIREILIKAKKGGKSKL
Sequence of Concanavalin-A (Canavalia ensiformis) (P02866 whole entry, looked up): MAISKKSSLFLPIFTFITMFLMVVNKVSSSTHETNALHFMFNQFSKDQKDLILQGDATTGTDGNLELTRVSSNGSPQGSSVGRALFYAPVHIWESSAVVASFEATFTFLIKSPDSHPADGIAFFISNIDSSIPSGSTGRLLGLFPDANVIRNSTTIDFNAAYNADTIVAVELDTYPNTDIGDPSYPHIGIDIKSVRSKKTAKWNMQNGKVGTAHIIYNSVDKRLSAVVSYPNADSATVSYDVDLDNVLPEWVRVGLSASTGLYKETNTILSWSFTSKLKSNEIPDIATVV
Sequence of Fibroblast growth factor 2 (Homo sapiens) (P09038 whole entry, looked up): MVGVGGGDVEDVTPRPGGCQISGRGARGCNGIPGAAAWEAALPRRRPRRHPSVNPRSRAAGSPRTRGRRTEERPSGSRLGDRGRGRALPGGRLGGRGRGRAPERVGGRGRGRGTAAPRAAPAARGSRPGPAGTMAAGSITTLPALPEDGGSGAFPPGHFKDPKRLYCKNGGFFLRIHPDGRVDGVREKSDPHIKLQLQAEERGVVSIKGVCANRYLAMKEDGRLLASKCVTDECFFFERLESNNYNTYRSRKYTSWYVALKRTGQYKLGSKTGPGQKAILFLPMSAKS
Sequence of Albumin (Bos taurus) (P02769 whole entry, looked up): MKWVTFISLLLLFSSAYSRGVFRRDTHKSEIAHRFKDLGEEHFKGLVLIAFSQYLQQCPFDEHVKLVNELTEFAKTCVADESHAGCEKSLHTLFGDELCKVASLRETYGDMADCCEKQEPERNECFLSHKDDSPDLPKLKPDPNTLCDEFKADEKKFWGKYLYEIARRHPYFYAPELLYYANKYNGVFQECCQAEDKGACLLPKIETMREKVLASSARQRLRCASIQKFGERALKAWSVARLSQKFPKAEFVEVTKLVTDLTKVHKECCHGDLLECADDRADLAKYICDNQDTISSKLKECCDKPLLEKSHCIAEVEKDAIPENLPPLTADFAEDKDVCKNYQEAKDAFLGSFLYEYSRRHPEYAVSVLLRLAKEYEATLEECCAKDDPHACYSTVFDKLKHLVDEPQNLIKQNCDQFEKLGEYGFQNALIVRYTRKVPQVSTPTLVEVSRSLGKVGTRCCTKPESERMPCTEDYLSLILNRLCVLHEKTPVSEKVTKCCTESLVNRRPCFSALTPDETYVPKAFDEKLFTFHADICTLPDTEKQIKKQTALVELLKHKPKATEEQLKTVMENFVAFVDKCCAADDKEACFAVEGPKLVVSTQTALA

With `Cc1ccc(S(=O)(=O)N2[C@@H](c3ccccc3)C(C(=O)O)=C[C@H]2C(C)(C)C)cc1`, the composite z-score was 1 with Albumin (Bos taurus); 0.178 in assay [2]; 0.0458 in assay [3]; 0.756 in [4]; 2.82 in assay [5]; 0.827 in assay [6]. For the same compound, the composite z-score is 1.3 in the assay on Sam68 (KHDRBS1); -0.301 in assay [7]; 1.17 in assay [8]; 1.43 in [9]; 1.18 in assay [10]; 1.31 in [11]. The composite z-score in assay [12] was 0.651; in [13] it was 0.804; in [14], -0.0977; with Lefty1, 0.576; in assay [16], 1.31. The composite Z-score in assay [1] was 0.882 (inactive). In addition, the z-score is -1.04 in [15] and 1.19 (inactive) in [17].
For the compound `COc1ccc([Si](C)(C)[C@H]2[C@H](CC(=O)N3CCC[C@H]3CO)O[C@@]3(C(=O)N(C)c4c(Br)cc(C)cc43)[C@@H]2C)cc1`, the composite z-score with Albumin (Bos taurus) was 0.824; in assay [2], 0.189; in assay [3], 0.503; in [4], 0.81; in assay [5], 2.52; in assay [6], 0.548. The composite z-score in the assay with Sam68 (KHDRBS1) stood at 1.3; in assay [7], 1.38; in assay [8], 1.19; in assay [9], 1.15; in assay [10], 1.22; in assay [11] it was 1.44. The composite z-score turned out to be 0.74 in assay [12]; 1.59 in assay [13]; 1.86 in assay [14]; 1.43 with Lefty1; 1.59 in assay [16]. Moreover, the composite Z-score in assay [1] was 3.93 (inactive). Also, the z-score in [15] is -0.0282; in assay [17] it was 0.395 (inactive).
As for `O=C1c2ccccc2[C@](Cc2ccccc2I)(C(=O)NCCN2CCOCC2)[C@H](c2ccc(CO)cc2)N1Cc1ccccc1C(F)(F)F`, the composite z-score was 0.543 with Albumin (Bos taurus); -0.0014 in [2]; -0.0771 in assay [3]; 0.594 in [4]; 2.09 in assay [5]; 0.329 in assay [6]. Moreover, the composite z-score in the assay on Sam68 (KHDRBS1) was 1.29; in assay [7] it was -0.408; in assay [8], 1.13; in [9], 0.218; in [10], 1.18; in assay [11], 0.334. Also, the composite z-score was determined as 0.88 in assay [12]; 0.447 in assay [13]; 0.0123 in [14]; 0.246 in the assay on Lefty1; 0.418 in assay [16]. Besides, the composite Z-score in assay [1] was -0.0238 (inactive). Also, the values for the z-score in assay [15] and in [17] were 2.25 and -0.0684 (inactive), respectively.
For `O=C1OCCC/C=C\[C@H]2OC34C=CCN(Cc5ccccc5)C(=O)[C@H]3N(CCO)C(=O)[C@@H]4C12` (stereo not given in full), the composite z-score in the assay with Albumin (Bos taurus) was -0.78; in [2], 0.157; in [3], -0.0658; in [4] it was 0.885; in assay [5], 1.11; in assay [6], 0.623. Also, the composite z-score with Sam68 (KHDRBS1) is 0.747; in assay [7], -0.32; in [8], -0.619; in [9], -0.941; in [10] it was 0.444; in assay [11] it was -0.287. Moreover, the composite z-score in assay [12] was -0.956; in assay [13] it was -0.296; in assay [14], -0.259; in the assay with Lefty1, 0.398; in assay [16], -0.889. In assay [1], the composite Z-score is 0.822 (inactive). Besides, the z-score was 1.64 in assay [15] and -1.56 (inactive) in assay [17].
Consider `COCCOC(=O)N1C(=O)[C@@]2(c3cc(C#CC4=CCCCC4)ccc31)[C@H](c1ccc(O)cc1)N1[C@H](c3ccccc3)[C@H](c3ccccc3)OC(=O)[C@H]1[C@@H]2C(=O)N1CCc2cc(OC)c(OC)cc2C1`, for which the composite z-score with Albumin (Bos taurus) is 0.699; in [2] it was -0.0014; in assay [3], -0.0454; in [4], 0.468; in [5], 2.29; in assay [6], 0.743. The composite z-score with Sam68 (KHDRBS1) was 1.28; in [7], -0.329; in assay [8] it was 0.753; in [9], 1.38; in assay [10], 1.19; in [11], 0.567. Further, the composite z-score in assay [12] came out at 0.789; in assay [13] it was 0.427; in assay [14], 0.423; in the assay on Lefty1, 0.0605; in assay [16], 0.726. For the same compound, the composite Z-score in assay [1] was -0.007 (inactive). Also, the results for the z-score in assay [15] and in assay [17] were 0.273 and 0.0369 (inactive), respectively.
